# The campaign covered roughly 390,000 compounds. About 1,400 (0.36%) were called active. Roughly 2% stayed inconclusive and do not appear here. The sample holds actives, similar compounds and a random draw of the others, so the mix is not that of the screen. Calls come from the whole dose curve; as a rule, active = well fitted inhibition curve with a large enough effect; inconclusive = small, poorly fitted or top-dose-only effect; inactive = no such curve, though single readings can be large or run the other way.
# Target: Flap endonuclease 1 (Homo sapiens) (UniProt P39748)
# Test: qHTS Assay for the Inhibitors of Human Flap endonuclease 1 (FEN1). Note: nearly all actives have a fitted effect of over 65% in size.
# Settings: Recombinant FEN1 flap cleavage, fluorescence, 15 min; series mostly up to 114 µM; activity change, negative = inhibition: at the top concentration
# Description: The major human flap endonuclease FEN1 is an efficient structure-specific enzyme that recognizes and cleaves a 5'-unannealed DNA flap. It belongs to the RAD2 family nucleases, which are involved in DNA metabolism and are highly conserved in prokaryotes and eukaryotes. FEN1 is a key enzyme in DNA replication, repair and maintenance of genomic stability. 5'-flap removal by FEN1 is critical for Okazaki fragment processing during lagging strand DNA synthesis, long-patch base excision repair (LP BER), and regulating or facilitating recombination events. […] Deletion of the yeast FEN1 gene, i.e. rad27, results in an increased frequency of short DNA (3-32 bp) repeats, micro- and mini-satellite formation, trinucleotide repeat expansion, spontaneous recombination events, and a severe growth defect in association with cell cycle arrest in late S/G2 phase. […] Cells from fen1-/- blastocysts show increased apoptotic cell death after ionizing radiation treatment, and chicken cells lacking the fen1 gene are hypersensitive to DNA alkylating agents, e.g. methylmethane sulfonate (MMS) and N-methyl-N'-nitro-N-nitrosoguanidine (MNNG), as well as hydrogen peroxide.
# NIH Chemical Genomics Center [NCGC]
# NIH Molecular Libraries Probe Centers Network [MLPCN]
# Assay Submitter (PI): David Wilson, National Institute of Aging
# Three uL of reagents (buffer in column 3 and 4 as negative control and 10 nM FEN1 in columns 1, 2, and 5-48) were dispensed into 1,536-well black solid-bottomed plate. Compounds (23 nL) were transferred via Kalypsys pin tool equipped with 1536-pin array (10 nL slotted pins, V&P Scientific, San Diego, CA). The plates were then incubated for 15 min at room temperature, and 1 uL substrate (50 nM final concentration) were added to start the reaction read twice at 0 min read and 15 min on ViewLux reader. Throughout the screen, reagent bottle and all liquid lines were chilled and made light-tight to minimize reagent degradation. All screening operations were performed on a fully integrated robotic system (Kalypsys, San Diego, CA) containing one RX-130 and two RX-90 anthropomorphic robotic arms (Staubli, Duncan, SC). Library plates were screened starting from the lowest and proceeding to the highest concentration, and a "double-dipping" step of the highest concentration was required to access higher concentrations of compounds. Vehicle-only plates, with DMSO being pin-transferred to the entire column 5-48 compound area, were inserted uniformly at the beginning and the end of each library in order to monitor for and record any shifts in the background, which can be affected by reagent dispensers or loss in enzyme activity overtime. Screening data was corrected, normalized, and concentration-effect relationships were derived by using publicly-available curve fitting algorithms developed in-house (http://ncgc.nih.gov/pub/openhts). A four parameter Hill equation was fitted to the concentration-response data by minimizing the residual error between the modeled and observed responses.
# % is set by controls: 0 for no effect and ±100 for the full control effect; potency is the fitted concentration of half-maximal effect.
# Chain of Flap endonuclease 1 (Homo sapiens) (P39748 whole entry, looked up): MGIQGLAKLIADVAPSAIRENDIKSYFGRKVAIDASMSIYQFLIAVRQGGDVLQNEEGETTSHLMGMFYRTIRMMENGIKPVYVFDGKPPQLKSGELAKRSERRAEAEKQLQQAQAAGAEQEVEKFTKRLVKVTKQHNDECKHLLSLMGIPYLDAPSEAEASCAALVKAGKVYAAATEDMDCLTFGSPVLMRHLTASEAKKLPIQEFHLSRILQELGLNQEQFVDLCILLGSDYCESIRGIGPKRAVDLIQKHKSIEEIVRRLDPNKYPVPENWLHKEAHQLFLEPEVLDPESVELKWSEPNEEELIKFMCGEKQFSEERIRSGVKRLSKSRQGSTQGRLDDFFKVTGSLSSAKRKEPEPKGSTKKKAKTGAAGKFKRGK
SMILES,"activity change, negative = inhibition",Potency
COc1cc2nc(Cl)nc(NC3CC3)c2cc1OC,-7% (inactive),
Nc1ccccc1SC(C[N+](=O)[O-])c1ccccc1 (stereo not drawn),,15.8 µM (active)
OC(CBr)C[n+]1cccc2cc(Br)ccc21 (stereo not drawn),12.1% (inactive),
Cc1[nH]c2ccccc2c1C(=O)C(=O)N(C)c1ccccc1,-1.9% (inactive),
ClC/C=C/C[n+]1ccccc1Cl,-1.32% (inactive),
CN(C)c1ccc(/C=C/c2c3ccccc3nc3ccccc23)cc1,-17% (inactive),
Cc1nc([N+](=O)[O-])cn1CC(=O)Nc1ccc2c(c1)OCO2,-12.8% (inactive),
O=C1c2ccccc2C(=O)N1c1ccc(S(=O)(=O)N2CCOCC2)c2ccccc12,-19.7% (inactive),
COc1cccc2sc3cc(NCC[C@@H]4CCCN4C)ccc3c(=O)c12,,50.1 µM (active)
O=C1/C(=C\c2ccccc2Cl)SC(=S)N1CCC(=O)N1CCCc2ccccc21,2.46% (inactive),
O=C(COC(=O)c1ccccc1OCCOc1ccccc1)Nc1cccc(Br)c1,8.01% (inactive),
Cc1ccc2ccc3c(c2n1)NS(=O)(=O)c1ccccc1-3,13.3% (inactive),
CCOc1ccc(NC(=O)CSc2nnc3c(n2)[nH]c2ccc(S(=O)(=O)N4CCOCC4)cc23)cc1,-18% (inactive),
CCC1(C)Cc2c(sc3[nH]c(=S)n(Cc4ccccc4)c(=O)c23)CO1 (stereo not drawn),-2.77% (inactive),
COc1ccc(-c2c(C)c3ccc(O)c(CN4CCN(C)CC4)c3oc2=O)cc1OC,-15.2% (inactive),
O=S(=O)(Nc1cccc2cccnc12)c1cccc2cccnc12,2.67% (inactive),
COc1cc(OC)c(OC)cc1/C=C1\C=Cc2ccccc21,-23.5% (inactive),
CCCCOc1ccc(C(=O)NO)cc1,0.524% (inactive),
Cn1cccc1/C=C1\SC(=S)N(NC(=O)c2ccc(Cl)cc2)C1=O,3.67% (inactive),
Cc1ccc(S(=O)(=O)N2CCN(c3nc(-n4cnc5ccccc54)nc4ccccc34)CC2)cc1,-4.02% (inactive),
CN(C)c1ccc(/C=C/c2sc3ccccc3[n+]2CCCCBr)cc1,,50.1 µM (active)
COc1c(O)cc2oc(-c3ccc(O)c(O)c3)cc(=O)c2c1O,,17.8 µM (active)
CCOc1n[nH]c(-c2ccccc2)n1,-2.51% (inactive),
CC(C)(C)n1ncc2c(=O)n(Cc3ccc(C(=O)c4ccccc4)cc3)cnc21,6.55% (inactive),

SMILES,"activity change, negative = inhibition",Potency
C#CCOCCOCCOCCNc1nc(N2CCN(C(=O)[C@H](CCC(=O)O)n3cc(CN)nn3)CC2)nc(N2CCN(C(=O)[C@H](CCC(=O)O)n3cc(CN)nn3)CC2)n1,-21.9% (inactive),
O=C(CN1C(=O)c2cccc3cccc(c23)C1=O)N1CCCCC1,-12.2% (inactive),
Brc1nc2ncnc(NCc3ccco3)c2[nH]1,-16.5% (inactive),
CN1C(=O)/C(=C/c2ccco2)SC1=Nc1cccc(C(=O)O)c1,,50.1 µM (active)
c1ccc(CSc2nnc(-c3ccco3)c(-c3ccco3)n2)cc1,,56.2 µM (active)
C[N+](C)(CCCCCC[N+](C)(C)CCCN1C(=O)c2cccc3cccc(c23)C1=O)CCCN1C(=O)c2cccc3cccc(c23)C1=O,,2.51 µM (active)
CC(C)(C)c1ccc(C(=O)C[N+]2(C)CCCc3ccccc32)cc1 (stereo not drawn),-18.8% (inactive),
CCOC(=O)c1sc2nc(CSCC(=O)OCc3ccc(C(=O)OC)o3)[nH]c(=O)c2c1C,-1.9% (inactive),
CCN(CC)c1nc(C#N)nc(OC)n1,11.1% (inactive),
Nc1nc(N)c(N=O)c(N)n1,-13.9% (inactive),
O=C(Nc1ccccc1)c1ccccc1OCc1ccccc1,-4.93% (inactive),
CN(C)c1ccc(/C=N\Nc2ccc([N+](=O)[O-])cc2[N+](=O)[O-])cc1Cl,2.15% (inactive),
O=C1CCC[C@@H]2C[C@@]3(C[C@@H]4CCN1[C@H]24)Nc1ccccc1NC3=NCc1ccccc1,-1.02% (inactive),
CC(C)(C(=O)NO)c1ccccc1,-6.25% (inactive),
Cc1ccc(Cl)cc1NC(=O)/C(C#N)=C\c1cn(Cc2ccc(F)cc2)c2ccccc12,,89.1 µM (active)
CCOc1ccccc1N(CC)C(=O)Nc1cn(C)c(=O)c2ccccc12,-6.42% (inactive),
COc1ccc(/C=C/c2ccnc3ccccc23)cc1OC,-27.7% (inactive),
CN(C(=O)CCN1C(=O)/C(=C/c2ccccc2F)SC1=S)C1CCS(=O)(=O)C1 (stereo not drawn),-11.1% (inactive),
Cc1ccc(-c2nnc3ccc(SCC(N)=O)nn23)cc1,-1.5% (inactive),
COc1ccc(Cn2c(=O)[nH]c3cc(C(=O)N4CCN(C(=O)c5ccco5)CC4)ccc3c2=O)cc1,-29.9% (inactive),
CCN(CC)c1ccc(/C=C/c2c(C)cnc3ccc(C)cc23)cc1,-7.36% (inactive),
CN(C)Cc1cn(-c2ccccc2)nc1-c1ccccc1,-15.4% (inactive),
CN(C)c1ccc(/C=C/c2sc3ccccc3[n+]2C)cc1,,50.1 µM (active)
Fc1ccc(-c2ccc(NCCN3CCOCC3)nn2)cc1,18.6% (inactive),

# Source: PubChem BioAssay AID588795 (National Center for Advancing Translational Sciences (NCATS), 2011)
